# High-throughput results deposited in PubChem by National Center for Advancing Translational Sciences (NCATS).
# The list is not random: actives were taken first. Their share in the collection is about 6.5%.
# IL-1B inflam inh: inhibitors of inflammasome signaling (IL-1 beta secretion). THP-1 LPS/ATP IL-1B secretion, AlphaLISA, 16 h; stronger effect = lower value. activity change, % at 57.5 µM. actives 4.7% (n = 360,000); in the data active means activity change below about -50%; inconclusive means mostly about -30% to -49%; further: on the % scale 0 is the no-effect control and ±100 the full control effect
#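 Secreted IL-1B measured by AlphaLISA bead assay after 16 h compound exposure of THP-1 cells; compounds (final up to 57.5 uM) added 1 h before LPS (250 ng/mL) and ATP (1.25 mM) stimulation; lower signal means less secretion.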
# TGFb inhibitor: TGF-b pathway inhibition. Potency, µM (doses to about 46.1 µM), for the others: top-dose activity, negative = inhibition, hits mostly inhibitors. actives 1.2% (n = 410,000). HepG2 CAGA-GFP TGF-b/SMAD3 reporter, GFP fluorescence, 18 h; TGF-beta stimulated, 500 pg/mL final; further: potency means the concentration at half of the fitted maximal effect; on the % scale 0 is the no-effect control and ±100 the full control effect; nearly all actives have a fitted effect of over 65% in size
#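 HEPG2 CAGA-GFP cells (1000/well, DMEM with 1% FBS) were pre-incubated 2 h at 37 degrees C, given compound by pin tool, then stimulated with TGF-beta at 500 pg/mL final for 18 h before per-cell GFP fluorescence imaging.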
# HepG2 tox: kills HepG2 cells in TGF-b inhibitor counter-screen; AID 588856; Potency, µM (titrated, usually from 46.1 µM), for inactives: at the top dose activity change, negative = cytotoxicity, usual class: cytotoxic; actives 0.76% (n = 410,000); HepG2 CAGA-GFP viability, ATP luminescence, 18 h; further: potency means the concentration at half of the fitted maximal effect
#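 CellTiter-Glo luminescence gave cytotoxicity after 18 hours at 37 degrees C. The cells were HepG2 CAGA-GFP in 1% FBS DMEM, stimulated with 500 pg/mL TGF-beta after compound addition. %Activity was normalised to no-cell wells (complete cell-killing) and DMSO (no toxicity), and curves were fitted and classified.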
# HT1080 IDH1KD tx: kills HT-1080 cells with IDH1 knockdown. AID 686971. Potency, µM (highest dose often 46.1 µM), for inactives: at the highest dose activity, negative = toxicity, most hits filed as cytotoxic. HT-1080 IDH1 knockdown viability, ATP luminescence, 48 h. actives 2% (n = 360,000);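 further: potency means the concentration at half of the fitted maximal effect; 0% = DMSO wells and -100% = cell-free medium wells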
#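 After a 2 h attachment period, IDH1KD HT-1080 cells took pin-transferred compound for 48 h at 37 °C; ATP-based luminescence after 10 min room-temperature reagent incubation reported viability.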
# Giardia kill: Giardia lamblia killing; activity change, % at 7.66 µM, hits read low; Giardia lamblia trophozoite viability; actives 0.15% (n = 340,000); in the data active means activity change below about -80%; inconclusive means between about -30% and that limit;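 further: parasites exposed to compound for two days anaerobically before the ATP read; on the % scale 0 is the no-effect control and ±100 the full control effect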
#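 Luminescent ATP signal served as the viability read-out, measured 15-30 min after adding ATP detection reagent to trophozoites that had been incubated with compounds for 48 hrs at 37 deg C anaerobically at 100 cells/well.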
# HT1080NT lethal: kills 2HG-producing HT-1080-NT fibrosarcoma cells; HT-1080-NT fibrosarcoma viability, CellTiter-Glo ATP luminescence, 48 h; Potency, µM (doses to about 46.1 µM), inactives show at the top dose activity, negative = less viability, usual class: cytotoxic; actives 1.6% (n = 360,000);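 further: NT is the 2HG producing partner of a matched IDH1 knockdown line; potency means the concentration at half of the fitted maximal effect; 0% = DMSO-treated cells and -100% = media-only wells without cells; nearly all actives have a fitted effect of over 55% in size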
#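 750 cells/well, RPMI + 5% FBS; 2 h settle, compound pin-transfer, 48 h at 37 degrees C. CellTiter-Glo 10 min RT, luminescence. Normalized to DMSO and media-only wells.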
# * marks the source's active call; other numbers are inactive results; ? = inconclusive; / = no result shown. Unless noted, the call rests on the fitted dose curve; in most records, active means well fitted curve in the direction sought with a large enough effect; inconclusive means small, poorly fitted or top-dose-only effect, or another doubt; inactive means no such curve, though single readings can be large; an effect the other way counts as inactive or inconclusive.
SMILES,IL-1B inflam inh,TGFb inhibitor,HepG2 tox,HT1080 IDH1KD tx,Giardia kill,HT1080NT lethal
Cn1cccc1-c1cc(C(=O)N/N=C/C=C/c2ccccc2)[nH]n1,-90.5*,11.1%,-4.7%,-9.2%,4.1,-5.5%
Clc1ccc2oc3c(Cl)ncnc3c2c1,-100.6*,1.1%,-15.0%,5.5%,-9.3,-15.3%
FC(F)Oc1ccc(NC(=S)N2CCc3ccccc32)cc1,-61.4*,3.8%,4.5%,-12.0%,9.7,-8.5%
CC(=O)c1cccc(NC(=O)c2nc(-c3ccccc3)n(-c3ccccc3C)n2)c1,/,8.2%,-15.6%,/,/,/
Cc1cccc(CN2CCN(C(=O)c3cccc4ccccc34)CC2)c1,-25.3,-17.9%,5.0%,-17.2%,-18.3,-0.1%
O=S1(=O)C=C(Sc2nnc(-c3ccccc3)o2)c2ccccc21,-101.7*,10µM*,14.1µM*,1.26µM*,5.6,2.82µM*
Cc1cc2cc(CN(Cc3ccc4c(c3)OCO4)Cc3nnnn3C3CCCC3)c(=O)[nH]c2cc1C,-5.8,0.5%,-3.9%,-0.6%,3.1,5.3%
COc1ccc(NC(=S)NCCc2c(C)[nH]c3ccc(OC)cc23)cc1,-51.8*,3.8%,-14.7%,5.4%,5.4,6.6%
N#CC1=C(N)OC2=C(CCc3ccccc32)C1c1ccccc1Cl (stereo unspecified),-73.0*,0.0%,-102.3%,4.61µM*,-12.8,7.31µM*
O=C1c2ccccc2C(O)(Cc2ccccc2)N1C1CCCCC1 (stereo unspecified),11.3,9.5%,-19.6%,-0.8%,-19.2,0.7%
CCCC[n+]1c(/C=C/c2c(OC)cc(OC)cc2OC)ccc2ccccc21,/,60.5%,-49.0%,/,/,/
N#CC(C#N)=C1C=CC=CN1/C(=C\c1ccco1)C(=O)c1ccccc1,-98.3*,2.24µM*,3.98µM*,?,-13.8,?
CC(Oc1cccnc1[N+](=O)[O-])C(=O)Nc1cccc(Cl)c1 (stereo unspecified),-0.1,-6.7%,-3.0%,0.0%,-86.9*,3.7%
CC1(C(=O)NS(=O)(=O)c2ccc(Cl)cc2)CCN1C(=O)c1ccccc1CCc1ccccc1 (stereo unspecified),-3.4,11.5%,0.3%,-29.1%,/,-20.4%
CCN(CC)CCN1C(=O)C(O)=C(C(=O)c2cccs2)C1c1ccccn1 (stereo unspecified),48.6,-8.8%,-4.7%,-2.1%,17.0,14.8%
COc1ccc(S(=O)(=O)N2CCCCCC2)cc1C(=O)N(C)CC(=O)Nc1ccccc1Br,-22.8,23.5%,-1.6%,-0.6%,-8.8,-1.9%
O=c1[nH]c(/C=C/c2ccccn2)nc2ccccc12,-81.4*,1.0%,-4.1%,-4.6%,43.1,-9.7%
Cc1ccc(S(=O)(=O)C2(C(=O)N3CCN(C4CCCCC4)CC3)CC2)cc1,-9.2,-4.3%,2.6%,3.1%,-5.1,-28.8%
O=C(NCc1cccc(F)c1)c1cccc2c1C(=O)c1ccc(Cl)cc1S2(=O)=O,0.0,-3.4%,0.7%,-18.2%,7.5,-9.6%
COc1ccc(C(=O)N/C(=C\c2ccccc2)C(=O)Nc2ccc(C(=O)NCC(=O)O)cc2)cc1,-11.3,16.2%,11.8%,-10.0%,20.5,-8.8%
O=C(/C=C/c1ccco1)Oc1cc(Br)cc(/C=N/NC(=O)c2ccccc2O)c1,55.9,10µM*,-61.3%,1.84µM*,8.3,?
Cc1ccc(Cl)cc1-n1nnc(-c2nc(-c3ccc4c(c3)OCO4)no2)c1C,/,-0.3%,9.5%,/,/,/
CCOC(=O)N1C(=O)[C@](c2ccc(Cl)cc2)(C(C)C)N1C(=O)OCC,-98.2*,?,10µM*,-29.5%,-17.3,-20.5%
CCCN1CCN(C(=O)C2CCN(S(=O)(=O)c3c(C)noc3/C=C/c3ccc(C)cc3)CC2)CC1,?,?,-61.0%,?,7.5,16.4µM*
c1ccc(CNc2nc(NCC3CC3)nc3cc(-c4ccccc4)sc23)cc1,-115.5*,?,-92.7%,?,/,23.1µM*
SMILES,IL-1B inflam inh,TGFb inhibitor,HepG2 tox,HT1080 IDH1KD tx,Giardia kill,HT1080NT lethal
Cc1oc(-c2cccc3ccccc23)nc1CN1CCN(c2ncnc3ccccc23)CC1,0.0,-22.6%,6.4%,?,24.2,?
COC(=O)[C@@]12C[C@@H](CC(=O)N3CCN(C(=O)c4ccco4)CC3)C(=O)N(CCc3ccc(OC)c(OC)c3)C1=CCC(C)(C)C2,-51.2*,/,/,7.5%,/,18.1%
CN(C)C(=O)CSc1nc(-c2ccccc2)nc2c1CCCC2,-69.7*,-29.2%,-32.2%,?,-13.6,-27.6%
Cc1cccn2c(=O)c3cc(C(=O)NCC4CCCO4)c(=N)n(CCN4CCOCC4)c3nc12 (stereo unspecified),-50.6*,?,-2.8%,-7.2%,3.2,1.4%
CCCCn1c(N)c(N(CCC(C)C)C(=O)c2cc(-c3ccco3)nc3ccccc23)c(=O)[nH]c1=O,0.1,-11.1%,-0.6%,2.0%,-5.8,-6.1%
Cc1ccccc1/C=C/C12NC(=O)CN1c1ccccc1C2(C)C (stereo unspecified),1.3,-11.6%,-13.7%,-7.9%,-0.5,-15.7%
O=[N+]([O-])c1ccc(Sc2ccc(F)cc2)nc1,?,?,-25.6%,0.3%,-22.3,9.6%
CCN(CC)c1ccc2cc(C(=O)c3cccs3)c(=O)oc2c1,-52.0*,239.3%,-12.9%,-3.9%,/,-0.8%
CC1CCN(CC(=O)n2c3c(c4ccccc42)CCCC3)CC1,-14.3,0.0%,-21.5%,?,2.4,?
COCCN=C1Sc2nc3ccc(C)cc3cc2CN1Cc1cccs1,-86.9*,-0.1%,1.4%,-14.6%,20.6,-14.1%
CCCn1nc(NC(=O)c2ccco2)c2cc3cc(C)ccc3nc21,0.0,-5.0%,-32.1%,-1.2%,10.2,5.1%
COCCn1ccc2c(OCC(=O)Nc3cccc(NC(C)=O)c3)cccc2c1=O,-13.8,-4.2%,17.8µM*,-0.7%,-2.6,-4.8%
CCN(CC)c1ccc2cc(-c3nc4ccccc4n3C)c(=O)oc2c1,33.5,?,-11.7%,?,14.2,?
Cc1noc(C)c1S(=O)(=O)N(C)C[C@H]1Oc2ccc(NC(=O)NC3CCCCC3)cc2C(=O)N([C@H](C)CO)C[C@@H]1C,-8.8,1.3%,-1.9%,4.8%,-10.3,28.2%
CCOC(=O)Nc1ccc(S(=O)(=O)N2CCC(C)CC2)cc1,0.0,-1.1%,-10.4%,-12.3%,-1.7,-9.6%
